Most compounds without a hit are left out; they make up all but 5.4% or so of the library.
Sm TGR block – S. mansoni TGR enzyme inhibition. actives 3% (n = 360,000). AID 485364. Potency, µM (series often up to 114 µM), without a hit: at the top dose activity change, negative = inhibition, hits mostly inhibitors. purified TGR, DTNB reduction, TNB absorbance 405 nm. Q962Y6; active = well fitted inhibition curve with a large enough effect; inconclusive = small, poorly fitted or top-dose-only effect; inactive = no such curve, though single readings can be large or run the other way; also: nearly all actives have a fitted effect of over 60% in size
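Kinetic colorimetric format: TGR-catalysed, NADPH-driven DTNB reduction monitored via TNB absorbance. Enzyme dispensed at 20 nM; compound exposure 15 min at room temperature before reaction start.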
Vaccinia Venus – vaccinia inhibition (Venus reporter); Vaccinia virus Venus reporter expression, fluorescence; Potency, µM (highest dose often 36.5 µM), without a hit: at the top dose activity change, negative = inhibition, usual class: inhibitors; actives 0.46% (n = 330,000); calls by dose curve; tested in A549 cells; also: nearly all actives have a fitted effect of over 30% in size
VACV mCherry inh – vaccinia inhibition (mCherry reporter) | Vaccinia virus mCherry reporter infection, fluorescence | Potency, µM (top dose mostly 36.5 µM), for the others: top-dose activity change, negative = inhibition, hits mostly inhibitors | actives 0.63% (n = 310,000); calls by dose curve; tested in A549 cells; also: nearly all actives have a fitted effect of over 35% in size
FMDV antiviral – blocks foot and mouth disease virus; FMDV antiviral cell-based qHTS; Potency, µM (top dose mostly 57.9 µM), for inactives: top-dose activity change, negative = inhibition, usual class: inhibitors; actives 1.2% (n = 410,000); calls by dose curve; tested in HEK293T cells; also: read-out not given here; nearly all actives have a fitted effect of over 45% in size
MARV entry inh – Marburg virus entry inhibition; Marburg virus pseudotyped entry inhibition, cell reporter; Potency, µM (series often up to 37.8 µM), inactives show at the top dose activity change, negative = inhibition, actives largely listed as inhibitors; actives 1.8% (n = 300,000); AID 540276; calls by dose curve; tested in HEK293 cells
LASV entry inh – blocks Lassa virus binding to or entry into cells; actives 1.2% (n = 300,000); Potency, µM (doses to about 37.9 µM), without a hit: top-dose activity change, negative = inhibition, actives largely listed as inhibitors; Lassa virus pseudotype entry inhibition, cell reporter; AID 540256; calls by dose curve; tested in HEK293 cells; also: nearly all actives have a fitted effect of over 50% in size
* = called active by the depositor; i = inactive; ? = inconclusive; . = no result shown; [ ] = another dose, or the depositor's remark. % is scaled to controls: 0 for no effect and ±100 for the full control effect; potency is read from the fitted curve at half-maximal effect.

SMILES	Sm TGR block	Vaccinia Venus	VACV mCherry inh	FMDV antiviral	MARV entry inh	LASV entry inh
CCN1CCN(c2cc(C)c3cc(NC(=S)NCCCN4CCc5ccccc5C4)ccc3n2)CC1	?	-30%	?	1%	13µM*	-24%
COc1ccc(/C=N/N=C2/NC(=O)C(CC(=O)O)S2)cc1OCc1ccc(Cl)cc1Cl (configuration not stated)	-19%	-10%	-17%	-15%	1.1µM*	-4%
COC(=O)[C@@H]1CCCN1Cc1ccc2c(c1)CN(Cc1coc3ccc(C)cc3c1=O)CCO2	.	-10%	-15%	-9%	.	.
COc1ccc(C2C(C(=O)/C=C/c3ccco3)=C(O)C(=O)N2CCN2CCOCC2)cc1 (configuration not stated)	14µM*	3%	-1%	-1%	?	2%
CN(C(=O)CC1C(=O)NCCN1CC(c1ccccc1)c1ccccc1)C(C1CC1)C1CC1 (configuration not stated)	45µM*	.	.	-9%	-7%	.
COc1ccc(N2C(=O)CS(=O)(=O)C23C(=O)N(Cc2ccccc2F)c2ccccc23)cc1Cl (configuration not stated)	11%	-13%	-3%	0%	.	-21%[46.1 µM]
O=C(Nc1ccc(F)c(Cl)c1)c1cc(S(=O)(=O)NCc2ccc3c(c2)OCO3)ccc1F	-4%	-14%	-12%	-11%	.	-8%[46.1 µM]
CCN1C(=O)C(=C/C=C/c2ccco2)C(=O)N(CC)C1=S	8.9µM*	256%	97%	?	13%[46.1 µM]	11%[46.1 µM]
COc1cccc(CNC(=O)CCCNC(=O)c2ccc(Cl)cc2)c1	22µM*	-5%	5%	-9%	1%[46.1 µM]	3%[46.1 µM]
Cn1c(-c2ccc3c(c2)OCO3)cc(=O)c2ccccc21	-3%	-10%	-8%	0%	.	.
CCOC(=O)c1scc(-c2ccccc2)c1S(=O)(=O)Nc1ccc(N(C)C)cc1	-16%	-8%	-13%	-14%	.	-16%[46.1 µM]
CCOc1cc(C(=O)NCC(c2ccc(N(C)C)cc2)N2CCOCC2)cc(OCC)c1OCC (configuration not stated)	7%	-9%	-13%	-22%	.	-2%[46.1 µM]
CCN(Cc1ccccc1)C(=O)Cn1c(=O)n(-c2ccc(C)c(C)c2)c(=O)c2c(C)c(C)sc21	-1%	-23%	-25%	-15%	-30%[46.1 µM]	-18%[46.1 µM]
Cc1ccnc(NC(=O)c2cc3ccccc3o2)c1	0%	-4%	i	28µM*	1.1µM*	?
C=CC(=O)Nc1ccc(CN2C(=O)N(c3c(Cl)c(OC)cc(OC)c3Cl)Cc3cnc(NCCCCN(CC)CC)nc32)cc1	.	3.2µM*	?	?	.	.
c1ccc2c(c1)CCCN2	.	-11%	-17%	.	.	.
CCN(CC)CC(=O)Nc1sc2c(c1C(=O)c1ccccc1OC)CCC2	-2%	-30%	-19%	0%	?	11µM*
C1CCC(C2C3=C(NC4NCNN42)C2=C(CCCC2)CCC3)CC1 (configuration not stated)	.	.	.	.	9%	.
CCN(CC)CCCN1C(=O)C(O)=C(C(=O)c2sc(C)nc2C)C1c1ccc(C)o1 (configuration not stated)	-29%	.	.	.	-3%	.
CC1CCC(NC(=O)CCc2cn(Cc3ccc(F)cc3)c3ccccc23)CC1 (configuration not stated)	-1%	-24%	-19%	0%	.	?
CN(C)C(=O)c1ccc(NC(=O)Cn2nc(-c3ccccc3)c3ccccc3c2=O)cc1	13%	-2%	-12%	-14%	-8%[46.1 µM]	24%[46.1 µM]
CC(C)(C)OC(=O)N(Cc1ccccc1)Cc1ccc(OCc2cccc(NC(=O)C3CC3)c2)cc1	.	?	?	14µM*	.	.
O=C(Nc1ccc(F)c(F)c1)C1CCN(S(=O)(=O)c2cccc3nonc23)CC1	-8%	-24%	-21%	20µM*	-2%[46.1 µM]	-9%
O=C1C2C3C=CC(C2C(=O)N1c1ccc(O)cc1)C1C2C(=O)N(c4ccc(O)cc4)C(=O)C2C31 (configuration not stated)	50µM*	.	.	15%	.	.
O=C(Nc1ncccc1O)c1cc2ccccc2o1	-24%	-23%	-22%	?	?	1.3µM*
SMILES	Sm TGR block	Vaccinia Venus	VACV mCherry inh	FMDV antiviral	MARV entry inh	LASV entry inh
O=C(O)c1ccc2c3c(cccc13)C(=O)N(c1ccccc1)C2=O	7%	3%	i	-12%	-2%	3%
COC(=O)N(C=Cc1ccc(OC)cc1)CCc1ccc(OC)c(OC)c1	.	.	.	.	3%[14.2 µM]	.
COc1ccc(S(=O)(=O)NCCc2cn3ccsc3n2)cc1OC	40µM*	-4%	-11%	35%	.	9%[46.1 µM]
CC1OC(OC2CC(O)C3(CO)C4C(O)CC5(C)C(C6=CC(=O)OC6)CCC5(O)C4CCC3(O)C2)C(O)C(O)C1O (configuration not stated)	.	?	0.089µM*	?	.	.
COc1ccc(C2=NOC(C(=O)NCc3ccc(F)cc3)C2)cc1OC (configuration not stated)	-13%	?	-32%	-19%	?	0.82µM*
O=C(NCCCN1CCN(c2cccc(Cl)c2)CC1)c1cnn(-c2ccc(F)cc2)c1-n1cccc1	8%	-24%	?	?	.	10%[46.1 µM]
CC(C)NS(=O)(=O)c1ccc(CCC(=O)NCc2ccco2)cc1	45µM*	.	.	1%	0%	-18%
C=CC(C)=C[C@@]1(C)SC(=O)C(C)=C1O	.	.	.	.	2%	-18%
c1cncc(CSc2ccc(-c3cccnc3)nn2)c1	-5%	-14%	-12%	1%	17%[46.1 µM]	-17%[46.1 µM]
C=C(C)[C@@H]1CC=C(CN2CCN(Cc3ccccc3)CC2)CC1	-2%	0%	?	-2%	10µM*	?
COc1ccccc1NC(=O)N1CC=C(c2c[nH]c3ccccc23)CC1	?	-9%	-8%	-2%	21%[46.1 µM]	.
Cc1cccc(-c2nc(S(=O)(=O)c3ccccc3)c(N3CCN(c4ccccc4)CC3)o2)c1	-3%	-6%	-17%	-14%	0%[46.1 µM]	2%[46.1 µM]
O=C(/C=C/c1ccco1)N1CCN(S(=O)(=O)/C=C/c2ccccc2)CC1	13µM*	-7%	-18%	-14%	-9%	2%
COC(=O)c1ccc([C@H]2Nc3ccc(S(=O)(=O)Nc4ccc(F)cc4)cc3[C@H]3C=CC[C@H]32)cc1	32µM*	-15%	-5%	17%	1%[46.1 µM]	16%[46.1 µM]
CCCCOc1ccc(C(=O)NCc2cn3cccc(C)c3n2)cc1	2%	-7%	-5%	-15%	1%[46.1 µM]	12%[46.1 µM]
CCCCCCC[n+]1ccc(/C=C/c2c(C)[nH]c3ccccc23)c2ccccc21	.	i	i	.	.	.
CCOC(=O)C1=C(CS(=O)(=O)c2ccc(C(C)(C)C)cc2)NC(=O)NC1c1cccc(OC)c1 (configuration not stated)	-1%	-14%	-19%	?	?	?
COc1ccc(S(=O)(=O)n2nc(C)c(S(=O)(=O)N3CCC(C)CC3)c2C)cc1C	1%	-9%	4%	22%	.	?

Compound activity from PubChem.
